# Results: the supplement of paper PMC13380429
# Test system: Vero E6 infected with SARS-CoV-2
# Experiment: SARS-CoV-2 infection rate relative to infected DMSO; higher = more infection, active = 60 or less
# Settings: 24 h
row,SMILES,SARS-CoV-2 infection rate
1,CC(COc1ccccc1)NC(C)C(O)c1ccc(O)cc1 (stereo not given) [isoxsuprine] (10 µM),109% (inactive)
2,CC(=O)N(CC(C)C(=O)O)c1c(I)cc(I)c(N)c1I (stereo not given) [iocetamic-acid] (10 µM),97% (inactive)
3,CCC(=O)O[C@]1(C(=O)COC(C)=O)CC[C@H]2[C@@H]3C[C@H](C)C4=CC(=O)C=C[C@]4(C)[C@H]3[C@@H](O)C[C@@]21C [methylprednisolone-aceponate] (10 µM),108% (inactive)
4,O=C(c1ccc(F)cc1)C1CCN(CCn2c(=S)[nH]c3ccccc3c2=O)CC1 [altanserin] (10 µM),99% (inactive)
5,CCNCCCNCCCCNCCCNCC (0.833333 µM),80.5% (inactive)
6,O=C(O)Cc1ccc(OCCNC[C@H](O)c2ccccc2)cc1 (10 µM),106% (inactive)
7,Cc1nc(Nc2cnn(C3CCNCC3)c2)nc2c1N(C)C(=O)c1cc3ccccc3cc1N2C (0.833333 µM),104% (inactive)
8,C/C=C(/C)C(=O)O[C@H]1C(C)=C[C@]23C(=O)[C@@H](C=C(CO)[C@@H](O)[C@]12O)[C@H]1[C@@H](C[C@H]3C)C1(C)C [ingenol-mebutate] (0.833333 µM),95% (inactive)
9,CCCCN(CCCC)CCCOC(=O)c1ccc(N)cc1 [butacaine] (10 µM),100% (inactive)
10,C=CCN1CC[C@]23c4c5ccc(O)c4O[C@H]2[C@@H](OCCOCCOCCOCCOCCOCCOCCOC)CC[C@@]3(O)[C@H]1C5 [naloxegol] (10 µM),92% (inactive)
